High-throughput results: PubChem, National Center for Advancing Translational Sciences (NCATS)
IkB sig inh – IkB Signaling | ABC-DLBCL IkBa-CBG/CBR dual luciferase ratio, 4 h; response scale: scaled: untreated 0%, proteasome inhibitor 100% | Potency, µM (titrated, usually from 57.1 µM), for inactives: top-dose IkBa stabilization activation | 0.04% of 110,000 active | AID 445, 2006; active = well fitted curve in the direction sought with a large enough effect in the signal ratio, not every such curve was filed as active; inconclusive = small, poorly fitted or top-dose-only effect, or a change in a side signal; the % refers to the signal ratio;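 note: potency is the fitted concentration of half-maximal effect; the direction sought is a rising ratio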
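Luminescence ratio of IκBα-fused green versus native red beetle luciferase in OCI-Ly3 cells, 4 h post-doxycycline with compound; red signal alone, scaled from basal (0%) to zero light (-100%), flagged nonspecific or cytotoxic effects.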
p53ts 39C kill – qHTS Screen for Compounds that Selectively Target Cancer Cells with p53 Mutations: Cytotoxicity of p53ts Cells at the Nonpermissive Temperature; AID 902, 2007; Potency, µM (titrated, usually from 46.1 µM), inactives show at the top dose activity change, negative = cell killing, most hits filed as cytotoxic; 1.5% of 130,000 active; H1299-p53A138V viability at 39C, ATP luminescence, 24 h; note: potency is the fitted concentration of half-maximal effect; % is set by controls: 0 for no effect and ±100 for the full control effect; nearly all actives have a fitted effect of over 55% in size
Peg3 imprint – qHTS Assay for Compounds that Induce Erasure of Genomic Imprints; mouse ES Peg3-LacZ reporter, beta-gal luminescence, 40 h; Potency, µM (series often up to 60.7 µM), without a hit: at the top dose activity change, positive = activation, hits mostly activators; 0.02% of 110,000 active; note: potency is the fitted concentration of half-maximal effect
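Imprint erasure is scored as LacZ activity from the silenced maternal Peg3 allele in feeder-free female ES cells cultured 40 h with LIF. Luminescence is normalized to in-plate negative controls and fitted to the Hill equation.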
IMPase inh – qHTS Assay for Identifying the Cell-Membrane Permeable IMPase Inhibitors | CHO-M1 cells, IP1 accumulation, HTRF TR-FRET ratio | 120,000 tested, under 10 active | inhibition (IP1 accumulation), % at 46.1 µM | Inositol monophosphatase 1 (Rattus norvegicus), P97697; active = well fitted curve in the direction sought with a large enough effect in the signal ratio, not every such curve was filed as active; inconclusive = small, poorly fitted or top-dose-only effect, or a change in a side signal; inactive = no such curve, though single readings can be large or run the other way; the % refers to the signal ratio;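 note: cells stimulated with carbachol in lithium chloride buffer; plate controls were DMSO basal wells for no effect and reference inhibitor wells for full effect; higher means more IMPase inhibition seen as more IP1 and lower FRET ratio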
Target sequence (P97697 whole entry, looked up): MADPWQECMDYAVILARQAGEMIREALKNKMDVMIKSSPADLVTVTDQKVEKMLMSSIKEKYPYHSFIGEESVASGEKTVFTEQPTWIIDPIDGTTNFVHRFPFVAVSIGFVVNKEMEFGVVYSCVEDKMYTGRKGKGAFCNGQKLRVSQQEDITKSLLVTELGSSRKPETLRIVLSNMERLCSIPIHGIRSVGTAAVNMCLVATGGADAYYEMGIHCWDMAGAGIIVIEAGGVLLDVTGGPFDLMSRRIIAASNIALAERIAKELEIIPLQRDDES
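CHO-M1, 2000 cells/well, cultured 16–30 h; cpd up to 46 uM; carbachol (50 uM solution, stimulation buffer w/ 50 mM LiCl, pH 7.4), 30 min 37C; IP-One TR-FRET, 10 min RT; Ex 320/Em 665, 620; Hill-fit AC50.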
Luciferase inh – qHTS Assay for Inhibitors of Firefly Luciferase; Luciferin 4-monooxygenase (Photinus pyralis), P08659; purified firefly luciferase, luminescence, 8 min; Potency, µM (titrated, usually from 57.1 µM), without a hit: at the top dose activity change, negative = inhibition, actives largely listed as inhibitors; 2.2% of 72,000 active; AID 411, 2009; note: potency is the fitted concentration of half-maximal effect; % is set by controls: 0 for no effect and ±100 for the full control effect; nearly all actives have a fitted effect of over 40% in size
Target sequence (P08659 whole entry, looked up): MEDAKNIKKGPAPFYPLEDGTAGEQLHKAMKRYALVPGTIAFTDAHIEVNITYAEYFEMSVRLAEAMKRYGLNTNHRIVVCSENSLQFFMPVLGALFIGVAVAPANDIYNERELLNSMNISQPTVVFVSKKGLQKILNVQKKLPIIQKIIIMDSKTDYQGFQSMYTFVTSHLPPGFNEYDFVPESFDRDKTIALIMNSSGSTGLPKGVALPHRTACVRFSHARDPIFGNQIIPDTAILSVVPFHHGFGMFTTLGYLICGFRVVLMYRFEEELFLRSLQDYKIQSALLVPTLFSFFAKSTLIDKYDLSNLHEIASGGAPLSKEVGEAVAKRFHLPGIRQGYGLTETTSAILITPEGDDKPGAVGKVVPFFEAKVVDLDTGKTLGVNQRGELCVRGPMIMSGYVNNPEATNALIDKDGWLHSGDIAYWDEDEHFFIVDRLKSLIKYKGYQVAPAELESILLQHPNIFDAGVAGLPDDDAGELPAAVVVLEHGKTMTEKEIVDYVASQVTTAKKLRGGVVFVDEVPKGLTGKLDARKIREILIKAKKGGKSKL
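Substrate buffer containing 10 uM ATP (pH 7.2 imidazole, Mg2+, KCl, detergent, BSA) is dispensed, compound pinned in, then luciferase/luciferin detector mix added. After 8 min at ambient temperature, light output is measured.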
p53ts 32C kill – qHTS Screen for Compounds that Selectively Target Cancer Cells with p53 Mutations: Cytotoxicity of p53ts Cells at the Permissive Temperature; H1299-p53A138V at 32C, ATP luminescence viability, 24 h; Potency, µM (top dose mostly 46.1 µM), inactives show top-dose activity change, negative = cytotoxicity, actives largely listed as cytotoxic; 0.93% of 130,000 active;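 note: potency is the fitted concentration of half-maximal effect; 0% = DMSO and -100% = full killing by reference compound; nearly all actives have a fitted effect of over 55% in size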
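H1299-p53 A138V cells (temperature-sensitive p53) exposed 24 h to up to 46 uM compound at 32C, where p53 is wild-type in conformation. Viability read as ATP luminescence and normalised to DMSO and 100 uM tamoxifen. AC50 fitted with the Hill equation.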
Numbers without * were called inactive; ? = inconclusive; . = no result given; ! = repeats disagree; [ ] = remark or other dose. Only a selection was taken, and hits are over-represented in it overall. Unless noted, calls come from the whole dose curve; as a rule, active = well fitted curve in the direction sought with a large enough effect; inconclusive = small, poorly fitted or top-dose-only effect, or another doubt; inactive = no such curve, though single readings can be large; an effect the other way counts as inactive or inconclusive.

SMILES | IkB sig inh | p53ts 39C kill | Peg3 imprint | IMPase inh | Luciferase inh | p53ts 32C kill
O=C(/C=C/c1ccccc1)c1cccs1 | . | -81.5% | -28.6% | 0.5 | . | 31.6µM*
CCOC(=O)c1ccc(NC(=O)CC2SCCNC2=O)cc1 (stereo unspecified) | -4.0% | 12.6µM* | 16.7% | 12.3 | -13.3% | 12.6µM*
Cc1ccc2cc3cc(C(=O)N(C)c4ccccc4C)oc3nc2c1 | -1.6% | 10µM* | -19.0%[10.9 µM] | . | . | ?
Clc1ccc(-n2ncc3c(NCc4ccco4)ncnc32)cc1 | . | . | . | -2.6 | 3.98µM* | .
Cc1cccc(N(C)C(CNS(=O)(=O)c2ccccc2)c2ccccc2)c1 (stereo unspecified) | ? | 31.6µM* | -11.9%[10.9 µM] | . | . | 23.3%
Oc1ccc(Nc2nc(-c3ccc(O)cc3)cs2)cc1 | ? | 6.7% | -23.7% | 6.1 | 15.8µM* | -3.1%
CCOc1ccc(NC(=O)CSc2nnc3scc(-c4ccc(Cl)cc4)n23)cc1 | ? | -5.0% | -15.7%[10.9 µM] | 0.7 | . | -23.8%
Cc1nnc(SCc2cnc(-c3ccc(C(C)C)cc3)s2)n1C | -0.6% | 2µM* | -14.3% | 3.4 | 0.501µM* | 1.58µM*
O=c1cc(-c2ccccc2)oc2cc(O)c(O)cc12 | . | 2µM* | -24.5% | . | . | 2.51µM*
CSc1ccc2c(c1)C(N1CCN(C)CC1)Cc1ccccc1S2 (stereo unspecified) | . | ? | -25.4% | . | . | -8.7%
O=S1(=O)N=C(Nc2ccc(N3CCOCC3)cc2)c2ccccc21 | -1.2% | -11.8% | -7.6% | 2.5 | 12.6µM* | -12.7%
CCOC(=O)c1ccc(-c2ccc(/C=C(\C#N)c3nc4ccc(C)cc4[nH]3)o2)cc1 | ? | 3.16µM* | -40.7%[10.9 µM] | 10.1 | . | ?
CCOC(=O)C1=C([Si](C)(C)C)c2ccccc2N(S(=O)(=O)C(F)(F)F)C1C(=O)OCC (stereo unspecified) | . | . | -22.8% | . | . | .
Cc1ccccc1CNC(=O)c1cnc2sc(N3CCOCC3)nn2c1=O | -1.4% | 10.6% | 4.7%[10.9 µM] | . | . | -0.5%
CC(C)C(=O)Nc1cccc(NC(=O)c2cc3ccccc3o2)c1 | ? | ? | -43.6% | -0.8 | 12.6µM* | ?
CN1C2CC(OC(=O)C(CO)c3ccccc3)C[C@@H]1[C@H]1OC21 (stereo partly specified) | . | . | -10.5% | . | . | .
COc1ccc(C(=O)NCCc2csc(-c3ccc(Cl)cc3)n2)c(OC)c1 | ? | -17.2% | -5.9%[10.9 µM] | . | . | 9.1%
Cc1ccc(C)c(Nc2nn3c(=O)c4ccc(C(=O)NCc5ccccc5)cc4nc3s2)c1 | ? | 12.6µM* | 3.4%[10.9 µM] | . | . | ?
O=C(O)c1ccc(Cl)c(S(=O)(=O)Nc2ccccc2)c1 | . | -3.5% | . | . | . | 4.2%
COc1ccc(C(c2sc3ncnn3c2O)N2CC(C)OC(C)C2)cc1OC (stereo unspecified) | 12.1% | -5.4% | -8.1% | -8.0 | 12.6µM* | -13.9%
CCCCCN=Cc1c(C)[nH]n(-c2nc3ccccc3s2)c1=O | ? | 0.794µM* | -96.6% | -7.5 | 7.94µM* | 1µM*
Cc1ccccc1Nc1nn2c(=O)c3ccc(C(=O)NCc4cccs4)cc3nc2s1 | ? | -8.1% | 4.9%[10.9 µM] | . | . | -14.6%
CCOC(=O)C1=CC(OC(CC)CC)C(NC(C)=O)C(N)C1 (stereo unspecified) | . | -5.1% | -8.6% | . | . | -13.5%
Cc1ccc(CNC(=O)c2ccc(N3CCCC3)c(NC(=O)Nc3ccc(C)cc3)c2)cc1 | 2.8% | -27.9% | 3.4%[10.9 µM] | . | . | -5.3%
COc1cccc(C(=O)Nc2ccc(NC(=O)C(C)(C)C)cn2)c1 | 1.6% | 3.16µM* | -82.7% | -7.9 | 3.98µM* | 3.98µM*
SMILES | IkB sig inh | p53ts 39C kill | Peg3 imprint | IMPase inh | Luciferase inh | p53ts 32C kill
O=C(Nc1ccc(C(F)(F)F)cc1)C(Cc1ccccc1)n1cccc1 (stereo unspecified) | ? | 20µM* | -10.2%[10.9 µM] | . | . | -10.0%
Cc1ccc(C(C(=O)NC2CCCCC2)N(C)Cc2ccccc2)cc1 (stereo unspecified) | 18.8% | -23.8% | -11.9%[10.9 µM] | . | . | -1.5%
C=C1C(=O)O[C@H]2C[C@@]3(C)CCCC(=C)[C@@H]3C[C@H]12 | 4.4%[11.4 µM] | . | . | . | -6.5%[11.4 µM] | .
CCCc1nn2c(C)c(-c3ccccc3)nc2s1 | 12.9% | 10µM* | -54.3%[10.9 µM] | . | . | 6.31µM*
O=C1C(Cl)=C(NCCN2CCOCC2)C(=O)c2ncccc21 | . | 5.01µM* | -82.1% | . | . | 3.16µM*
Nc1nc(COc2ccc3ccccc3c2)cs1 | ? | -20.7% | -28.1% | -3.2 | 25.1µM* | ?
COc1cccc2cc(-c3cn4cccc(C)c4n3)c(=O)oc12 | -0.9% | -5.3% | 3.5% | . | -7.1% | -10.0%
OC(CNCc1ccco1)COc1ccccc1 (stereo unspecified) | 1.2% | 2.7% | -19.0% | 0.4 | 6.5% | 6.3%
NC[C@@H]1O[C@@H](O[C@H]2[C@@H](O)[C@H](O[C@@H]3[C@H](O)[C@H](N)C[C@H](N)[C@H]3O[C@@H]3O[C@@H](CO)[C@H](O)[C@H](O)[C@@H]3N)O[C@H]2CO)[C@H](N)[C@H](O)[C@@H]1O | ? | 4.1% | . | -0.3 | 2.3% | -9.8%
COc1cc([C@@H](O)CO)ccc1OS(=O)(=O)O | -1.2% | 7.8% | . | 9.9 | -1.8% | 15.2%
O=C(Nc1ccc2c(c1)OCCO2)c1c(F)cccc1F | 2.3% | ? | -56.1% | -7.1 | 12.6µM* | ?
COC(=O)C1C(=O)c2c([nH]c(C(=O)OC3CCCCC3)c2C)CC1C (stereo unspecified) | -3.4% | -17.2% | -19.4% | 3.3 | 1µM* | -11.7%
COc1ccc(C(=O)COC(=O)c2ccco2)cc1 | 2.6% | -3.8% | -10.1% | 4.1 | 6.31µM* | 0.9%
Cc1ccc(S(=O)(=O)NCC(Nc2cccc(Cl)c2)c2ccccc2)cc1 (stereo unspecified) | ? | 15.8µM* | -16.2%[10.9 µM] | . | . | ?
COCCNc1ncnc2ccc(-c3c(C)noc3C)cc12 | ? | -10.7% | -1.6% | . | 0.4%[2.29 µM] | 13.5%
CCOC(=O)CSc1nc2ccc(NC(=O)c3ccc(C)cc3)cc2s1 | ? | 10µM* | 14.4%[10.9 µM] | . | . | 12.6µM*
Cc1cc(C(=O)COC(=O)c2n[nH]c3ccccc23)c(C)n1CC1CCCO1 (stereo unspecified) | . | . | . | -0.9 | . | .
Cc1ccc(-n2ncc3c(NC4CCCCCC4)ncnc32)cc1Cl | ? | ? | -17.7%[10.9 µM] | . | . | -21.5%
Nc1nc(Cl)nc2c1ncn2[C@@H]1O[C@@H](COP(=O)(O)OP(=O)(O)OP(=O)(O)O)[C@@H](O)[C@H]1O | ? | ? | . | 1.3 | 1.2% | ?
CN(C)CCNC(=O)c1ccc(Cn2c(SCc3ccc(F)cc3)nc3cccnc32)cc1 | . | . | . | . | . | -13.6%
